# Screening results from PubChem BioAssay.
# TbPYK inhibitor – qHTS of Trypanosoma Brucei Inhibitors. actives 0.12% (n = 410,000). AID 624173, 2012. pyruvate kinase (Trypanosoma brucei), Q57TT1. TbPYK enzyme, Kinase-Glo Plus ATP luminescence, 45 min. Potency, µM (series often up to 76.8 µM), for the others: top-dose activity, negative = inhibition, most hits filed as inhibitors; active = well fitted curve in the direction sought with a large enough effect; inconclusive = small, poorly fitted or top-dose-only effect, or another doubt; inactive = no such curve, though single readings can be large; an effect the other way counts as inactive or inconclusive; note: potency is the fitted concentration of half-maximal effect; % is set by controls: 0 for no effect and ±100 for the full control effect; nearly all actives have a fitted effect of over 50% in size
#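 Luminescence from Kinase-Glo Plus, added after a 45-minute room-temperature reaction, served as the end-point read-out. The enzyme and substrate were preincubated with compound before ADP (130 uM final) initiated turnover. Concentration-effect curves came from normalized qHTS data.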
# LmPK inhibitor – qHTS Assay for Inhibitors of Leishmania Mexicana Pyruvate Kinase (LmPK); actives 0.37% (n = 290,000); Potency, µM (highest dose often 57.5 µM), for inactives: at the top dose activity change, negative = inhibition, actives largely listed as inhibitors; purified LmPK, Kinase-Glo ATP luminescence, 1 h; AID 1721, 2009; active = well fitted curve in the direction sought with a large enough effect; inconclusive = small, poorly fitted or top-dose-only effect, or another doubt; inactive = no such curve, though single readings can be large; an effect the other way counts as inactive or inconclusive; note: potency is the fitted concentration of half-maximal effect; % is set by controls: 0 for no effect and ±100 for the full control effect
# Target sequence (Q27686 whole entry, looked up): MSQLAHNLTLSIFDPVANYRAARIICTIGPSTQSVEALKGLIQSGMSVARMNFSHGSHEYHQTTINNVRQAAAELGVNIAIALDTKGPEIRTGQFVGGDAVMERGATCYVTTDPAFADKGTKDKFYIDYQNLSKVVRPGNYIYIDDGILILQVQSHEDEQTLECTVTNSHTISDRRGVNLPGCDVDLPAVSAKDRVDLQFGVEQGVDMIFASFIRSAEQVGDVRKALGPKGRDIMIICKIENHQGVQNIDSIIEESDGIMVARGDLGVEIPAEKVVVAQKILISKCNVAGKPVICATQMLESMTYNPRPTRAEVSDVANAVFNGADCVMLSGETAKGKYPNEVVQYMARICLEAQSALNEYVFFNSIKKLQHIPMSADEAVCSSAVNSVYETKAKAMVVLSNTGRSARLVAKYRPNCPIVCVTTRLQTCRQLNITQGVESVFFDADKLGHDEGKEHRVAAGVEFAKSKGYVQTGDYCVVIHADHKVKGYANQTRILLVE
#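 0.1 nM LmPK, 0.5 mM PEP, 0.1 mM ADP; 50 mM imidazole pH 7.2, 7 mM MgCl2, 50 mM KCl; 1 h RT. Kinase-Glo luminescence readout, normalized to no-enzyme (full inhibition) and uninhibited wells.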
# Shiga inhibitor – A qHTS for Small Molecule Inhibitors of Shiga Toxin | AID 2315, 2010 | actives 9.2% (n = 290,000) | inhibition, % at 38.7 µM | Vero cells, Shiga toxin protein synthesis inhibition reporter; in the data active = inhibition mostly above about 28%, no sharp cut-off; inactive = mostly below about 43%; note: 0% is about no effect
# NS1 function inh – qHTS Assay for Inhibitors of Influenza NS1 Protein Function. actives 0.4% (n = 270,000). Potency, µM (top dose mostly 46.1 µM), without a hit: top-dose activity, positive = more growth; note: potency is the fitted concentration of half-maximal effect; actives are rising curves; nearly all actives have a fitted effect of over 50% in size
#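 OD600 was taken as the measure of yeast growth restored by compound in an NS1-expressing S. cerevisiae strain. Cells had been washed out of glucose medium and diluted 1:100 into galactose -URA medium, pH 6.0.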
# Cycloheximide cs – Cycloheximide Counterscreen for Small Molecule Inhibitors of Shiga Toxin | cell reporter, cycloheximide protein synthesis inhibition counterscreen | max response, % | actives 12% (n = 300,000); in the data active = max response mostly above about 13%, no sharp cut-off; inactive = mostly below about 14%; note: read at 38.3 µM for the half of the compounds with a filed dose; 0% is about no effect
# SARS PLP yeast – qHTS of Yeast-based Assay for SARS-CoV PLP | S. cerevisiae expressing SARS-CoV PLpro, growth rescue | Potency, µM (series often up to 32.9 µM), for inactives: at the highest dose activity, positive = growth rescue, usual class: activators | actives 0.19% (n = 330,000) | AID 485353, 2010; note: potency is the fitted concentration of half-maximal effect; 0% is about no effect; nearly all actives have a fitted effect of over 55% in size
# * hit, by the source's call; ? = inconclusive; . = no result shown; + = active, no number. This excerpt belongs to a sample that is enriched for hits. Unless noted, calls come from the whole dose curve.
SMILES,TbPYK inhibitor,LmPK inhibitor,Shiga inhibitor,NS1 function inh,Cycloheximide cs,SARS PLP yeast
CC(=O)Nc1cccc(NC(=O)Cc2cccs2)c1,-10%,1%,-7,3%,-1,-3%
O=C(Cc1cccs1)Nc1cccc(-c2nc3cc4ccccc4cc3[nH]2)c1,-6%,-26%,120*,?,68*,-53%
O=C(Nc1ccccc1Cl)c1cnccn1,1%,-4%,41,-16%,11,-1%
Cc1cccc(C(=O)Nc2ccc(N3CCN(c4ccc(F)cc4)CC3)c(C(=O)O)c2)c1,3%,.,.,.,.,.
Cc1ccc2nc(NC(=O)c3ccc(Cn4cc(Cl)cn4)o3)sc2c1,4%,0%,43,5%,33*,7%
COc1ccc(N(C(=O)c2snc(C(N)=O)c2N)C(C(=O)NC2CCCC2)c2cc(OC)ccc2OC)cc1 (configuration not stated),1%,0%,-8,1%,-1,-14%
CN(C)c1nc2ccc(OCCN3CCCCC3)cc2s1,6%,-6%,57,-2%,42*,0%
CC1(C)CC(=O)C(N=Nc2ccc(F)cc2)=C(O)C1,5%,-4%,-20,-2%,5,-1%
CCOc1ccc(-c2nc(CSc3nnc(N)s3)cs2)cc1,0%,10%,117*,?,31*,?
CC(C)c1ccc(OCC(=O)NC2CC(C)(C)NC(C)(C)C2)c(Br)c1,-2%,-11%,-19,3%,11,-7%
CC1(C)CC(=O)C(N=Nc2ccc3ncsc3c2)=C(O)C1,2%,3%,49*,-122%,29*,.
CCOC(=O)c1cnc2ccccc2c1NCc1ccco1,3%,0%,52*,-7%,23*,-2%
CC(C)NS(=O)(=O)c1ccc(NC(=O)Cc2cccs2)cc1,-6%,-2%,40*,13%,24*,19%
Cc1ccc(NC(=O)Cc2cccs2)cc1Cl,1%,-6%,50*,-50%,38*,-10%
COc1cc(C)ccc1Oc1ccc([N+](=O)[O-])cc1,-3%,.,.,.,.,.
Cc1ccc(NC(=O)c2cnccn2)c(C)c1,-9%,0%,38*,-8%,21*,-5%
O=C(Cc1cccs1)Nc1ccc(C(=O)O)cc1,-19%,-12%,5,-4%,3,18%
Cc1nc2ccc(NC(=O)Cc3ccc(Br)cc3)cc2s1,4%,13%,-8,-3%,2,0%
COc1ccc2nc(N=NC3=C(O)CC(C)(C)CC3=O)sc2c1,-13%,0%,44,-8%,28*,19%
COc1ccccc1N=NC1=C(O)CC(C)(C)CC1=O,4%,-2%,+,-5%,23*,-13%
CCN(CCCNC(=O)c1nn(-c2ccc(OC)cc2)c(=O)c2c1c1ccccc1n2C)c1ccccc1,-4%,.,.,.,.,.
Cc1nc2ccc(NC(=O)COc3ccccc3C)cc2s1,5%,6%,64*,.,34*,-6%
CCOc1ncccc1C(=O)OCC(=O)Nc1ccc2c(c1)OCCO2,-3%,.,.,.,.,-4%
Cc1ccc(CNC(=O)Cn2c(=O)cc(-c3ccccc3)c3c(C)nn(C)c32)cc1,1%,.,.,.,.,.
Cc1ccc(OCCN2CCCC2)cc1,-21%,0%,32,-11%,-1,-6%
SMILES,TbPYK inhibitor,LmPK inhibitor,Shiga inhibitor,NS1 function inh,Cycloheximide cs,SARS PLP yeast
Cc1cc(C([O-])=C(C(=S)Nc2ccc(F)cc2)[n+]2ccccc2)c(C)n1-c1ccc(F)cc1,-11%,.,.,.,.,.
CC1(C)CC(=O)C(N=Nc2ccc(Cl)cc2)=C(O)C1,40%,-4%,-2,-5%,-1,24%
O=C(Cc1cccs1)Nc1ccc(S(=O)(=O)Nc2ncccn2)cc1,-5%,9%,-14,5%,-1,-2%
CCCNC(=O)CSCc1nc(-c2ccc(SC)cc2)oc1C,1%,4%,35,.,26*,3%
COc1cccc(NC(=S)/C(=C(\[O-])c2cc(C)n(-c3ccccc3F)c2C)[n+]2ccc(N(C)C)cc2)c1,0%,9%,76,10%,26*,1%
CCN(CC)CCOc1ccc2nc(N(C)C)sc2c1,4%,2%,32,?,27*,7%
CCOC(=O)c1cnc2ccc(OC)cc2c1NCc1ccccc1,8%,5%,-10,-22%,-2,-19%
O=S(=O)(Nc1cccc(S(=O)(=O)N2CCCC2)c1)c1cccs1,2%,.,.,.,.,5%
Cc1cc(C)c(Cn2c(=O)n(CCC(=O)NCc3ccc4c(c3)OCO4)c(=O)c3ccccc32)c(C)c1,3%,.,.,.,.,.
COc1cc(CN2CCN(C(=O)c3ccccc3F)CC2)cc(OC)c1OC,11%,-8%,-12,-10%,-1,0%
O=C(Cc1cccs1)Nc1ccc(F)c(F)c1,-11%,3%,-4,-10%,-2,-5%
COC(=O)c1ccc(C(=O)OC)c(NC(=O)c2cc3nc(-c4ccc(C)cc4)cc(C(F)(F)F)n3n2)c1,-1%,.,.,.,.,.
CC(C)N1CCN(S(=O)(=O)c2ccccc2)c2ccccc21,-8%,.,.,.,.,.
NNC(=O)c1ccc(Cn2cc(Cl)cn2)o1,4%,4%,24,0%,18*,-1%
Cc1cccc(N2CCN(CCCNC(=O)c3ccc(NC(=O)C4=CSCCO4)cc3)CC2C)c1 (configuration not stated),-7%,4%,13,2%,-2,0%
CCOc1ccc(-c2nc(CSc3nnc(N)s3)cs2)cc1OC,-7%,3%,85*,-4%,33*,-1%
Cc1nc2ccc(NC(=O)Cc3cccs3)cc2s1,-5%,-3%,60*,-53%,29*,2%
CCOc1ccc(/C=C2\SC(=S)NC2=O)cc1OC,-10%,14µM*,41*,-46%,14*,-4%
O=C(Cc1cccs1)Nc1ccc(F)cc1,3%,-3%,8,0%,10.0*,-1%
Cc1ccc(S(=O)(=O)N(C)CC(=O)Nc2cc(C)ccn2)cc1,-5%,.,.,.,.,-5%
CC1(C)CC(=O)C(N=Nc2ccc(OC(F)F)cc2)=C(O)C1,2%,-1%,79*,.,57*,-2%
CCOc1cccc(NC(=O)Cc2cccs2)c1,3%,3%,41*,-5%,13,2%
COc1cc(/C=C2\SC(=S)NC2=O)ccc1OS(=O)(=O)c1ccccc1,.,-4%,34,-56%,1,-43%
CCOC(=O)c1cnc2ccccc2c1Nc1ccc2c(c1)OCCO2,0%,5%,154*,-20%,110*,14%
C=C1CC[C@H](O)C/C1=C/C=C1\CCC[C@]2(C)[C@@H]([C@H](C)CCCC(C)C)CC[C@@H]12,-1%,.,89*,.,34*,.
CCOC(=O)c1c(C)nc(C(Cl)(Cl)Cl)nc1N,2%,-4%,56*,-9%,18*,0%
O=C(Nc1cc(Cl)ccc1Cl)C1(c2cccs2)CCOCC1,-6%,.,.,.,.,.
